Here are results for 54 compounds from article PMC4336329 (PLoS ONE, 2015).

In all, about 310,000 compounds went through this assay and about 14,000 (4.5%) showed an effect of 50% or more. The effect is printed as a negative number. Only a selection was taken, and strong results are over-represented in it overall.
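Also: peak tail current of the secondary pulse compared with the same well before compound.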

The target in this test is human ether-à-go-go-related gene (hERG) potassium channel (human, UniProt Q12809). The test is described as follows: primary screen, population patch clamp on CHO cells stably expressing hERG; higher = less effect of the substance.
Chain of human ether-à-go-go-related gene (hERG) potassium channel (Q12809 whole entry, looked up): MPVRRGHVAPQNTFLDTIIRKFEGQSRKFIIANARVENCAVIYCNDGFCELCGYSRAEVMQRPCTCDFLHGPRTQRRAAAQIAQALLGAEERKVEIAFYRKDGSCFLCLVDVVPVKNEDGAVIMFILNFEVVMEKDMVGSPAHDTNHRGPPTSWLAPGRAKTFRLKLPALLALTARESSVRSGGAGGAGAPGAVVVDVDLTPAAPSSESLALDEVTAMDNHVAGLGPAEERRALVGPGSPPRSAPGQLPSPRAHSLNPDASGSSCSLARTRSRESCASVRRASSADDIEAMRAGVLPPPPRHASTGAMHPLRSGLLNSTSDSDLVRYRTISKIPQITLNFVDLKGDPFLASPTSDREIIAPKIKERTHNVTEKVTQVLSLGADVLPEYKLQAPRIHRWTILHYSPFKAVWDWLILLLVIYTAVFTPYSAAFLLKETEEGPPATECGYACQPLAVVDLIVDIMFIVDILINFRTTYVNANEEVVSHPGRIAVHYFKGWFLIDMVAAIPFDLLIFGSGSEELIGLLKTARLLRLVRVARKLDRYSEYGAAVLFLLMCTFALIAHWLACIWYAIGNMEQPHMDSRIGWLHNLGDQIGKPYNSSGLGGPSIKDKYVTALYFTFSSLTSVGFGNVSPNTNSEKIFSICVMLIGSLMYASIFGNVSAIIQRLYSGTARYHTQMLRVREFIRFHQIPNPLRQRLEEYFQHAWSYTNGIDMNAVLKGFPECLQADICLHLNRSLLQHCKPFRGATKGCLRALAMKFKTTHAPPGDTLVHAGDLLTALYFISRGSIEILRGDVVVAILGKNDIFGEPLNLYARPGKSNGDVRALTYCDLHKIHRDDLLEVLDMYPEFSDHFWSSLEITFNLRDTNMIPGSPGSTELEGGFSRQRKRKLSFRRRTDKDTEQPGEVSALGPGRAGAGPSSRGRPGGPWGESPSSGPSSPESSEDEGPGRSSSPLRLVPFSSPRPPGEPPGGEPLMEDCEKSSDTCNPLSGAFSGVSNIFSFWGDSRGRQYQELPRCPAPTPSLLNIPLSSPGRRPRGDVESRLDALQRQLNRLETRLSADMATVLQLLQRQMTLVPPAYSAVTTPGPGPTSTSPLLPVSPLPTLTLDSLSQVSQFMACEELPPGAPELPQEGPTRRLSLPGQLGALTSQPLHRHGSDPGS
In the case of `COc1cc(-c2nc(S(=O)(=O)c3ccc(Cl)cc3)c(N3CCOCC3)o2)cc(OC)c1OC`, the “hERG current change (%, negative = inhibition) at 10uM” value was found to be -3.17%.
The figure for `Cc1ccc(NC(=O)C2CCCN2C(=O)OCc2ccccc2)c(C)c1` (stereo not drawn) is 12.7%.
The figure for `CCNCCNc1ccc([N+](=O)[O-])c2cccnc12` is -22.8%; for `COc1cccc(-c2ccc(NC(=O)C3CCCN(Cc4nccn4C)C3)cc2)c1` (stereo not drawn) it is -31.8%.
Take `Cc1nnc(SCC(=O)Nc2nsc(-c3ccc(Cl)cc3)n2)s1`: the “hERG current change (%, negative = inhibition) at 10uM” value is 0.522%.
Turning to `Cc1cc(N2CCCC2)ccc1C=C(C#N)C#N`, the “hERG current change (%, negative = inhibition) at 10uM” value was -13.2%.
The figure for `CC(=O)N1CCN(c2nc3ccc(Br)cc3s2)CC1` is -49.4%; for `CCOC(=O)N1CCN(C(=O)C2CCN(S(=O)(=O)c3ccc(F)cc3)CC2)CC1` it is -19.3%.
With `COc1ccc2cc(C(C)C(=O)N3CCC(C(N)=O)CC3)ccc2c1` (stereo not drawn), the “hERG current change (%, negative = inhibition) at 10uM” value is reported as 17.1%.
As to `COC(=O)[C@@]1(Cc2ccc(F)cc2)[C@H]2c3cc(C(=O)N(C)C)n(CCc4ccccn4)c3C[C@H]2CN1C(=O)c1ccccc1`, the “hERG current change (%, negative = inhibition) at 10uM” value is given as -64.8%.
With `O=C(O)CCC(=O)c1ccc2c(c1)OCCO2` the figure was 1.89%; with `O=C(NNC(=O)c1cc(Cl)ccc1O)c1ccc(NS(=O)(=O)c2cccs2)cc1`, -20.7%; with `CC(=O)N1CCN=C1SCc1ccccc1F`, 12.6%.
The figure for `Cc1ccc2cc(CNC(C)C)c(=O)[nH]c2c1` is -9.38%.
`Nc1ccccc1C(=O)N/N=C1/C2CN3CCN(C2)CC1(Cc1ccccc1)C3`: the “hERG current change (%, negative = inhibition) at 10uM” value is recorded as -37.8%.
The figure for `C/C(=N\OCC(=O)Nn1c(C)nc2ccccc2c1=O)c1ccccc1` is -13.8%; for `O=C(CSc1nnc(Cc2ccsc2)o1)c1ccccc1` it is -16.7%; for `O=C(CCc1nc(-c2ccccc2Cl)no1)NC1CCCCC1` it is 10.6%.
`Cc1ccc(C(=O)N2CCN(C(=O)c3ccccc3)C2c2ccc(N(C)C)cc2)cc1` (stereo not drawn): the “hERG current change (%, negative = inhibition) at 10uM” value is reported as -50.8%.
For the compound `CC(C)CCNC(=O)[C@H](Cc1ccccc1)N1Cc2ccccc2C1=O`, the “hERG current change (%, negative = inhibition) at 10uM” value is on record as -11.6%.
With `COc1ccc(C(=O)NC(C)c2ccc(-n3ccnc3)cc2)c(OC)c1` (stereo not drawn) the figure was -53.8%; with `CC(C)(C)c1ccc(CCC(CC(=O)O)CC(=O)O)cc1`, -11.9%; with `COc1cccc(CN2CCNC(=O)C2CC(=O)N(C)CCC2CCOCC2)c1` (stereo not drawn), 8.75%.
With `CC(C)(C)NCc1cc(Cl)ccc1OCc1cccs1.Cl` the figure was -32.5%; with `CC(NC(=O)c1ccc(S(=O)(=O)N(C)C)cc1)c1ccc(-n2ccnc2)cc1` (stereo not drawn), -74%; with `Cc1ccc(C(=O)OCC(=O)Nc2cc(C(C)(C)C)nn2-c2ccccc2)c(O)c1`, -8.07%.
With `Cc1c(C)c2ccc(OCC(=O)Nc3ccc(N4CCC(C)CC4)cc3)cc2oc1=O` the figure was 14.7%.
As for `O=C(Cn1cnc2scc(-c3cccc([N+](=O)[O-])c3)c2c1=O)NCc1ccco1`, the “hERG current change (%, negative = inhibition) at 10uM” value is -54%.
The figure for `CCOc1ccccc1NC(=O)CCS(=O)(=O)c1ccc(OC)cc1` is -0.411%; for `Cc1onc(C(=O)N2CCOCC2)c1[N+](=O)[O-]` it is 19.8%; for `O=C(C[n+]1cc(-c2ccccc2)n2c1CCC2)Nc1nc(-c2ccc(F)cc2)cs1.[Cl-]` it is -20.3%.
The figure for `O=C(NNc1ccccc1)C(=O)NNS(=O)(=O)c1ccc(CCCl)cc1` is 2.82%.
With `COc1ccccc1NS(=O)(=O)c1ccc(Cl)cc1` the figure was -19.5%; with `Cc1cccc(CCN(Cc2cc3cccc(C)c3[nH]c2=O)C(=O)N2CCOCC2)c1`, -29.4%; with `NC(=O)CC(NC(=O)Cc1ccc(Br)cc1)c1ccc(N2CCN(c3ccccn3)CC2)c([N+](=O)[O-])c1` (stereo not drawn), 17.2%.
`O=C(Nc1cccc(Cl)c1Cl)c1snnc1-c1ccccc1`: the “hERG current change (%, negative = inhibition) at 10uM” value was 7.74%.
For the compound `CCn1cc(C(=O)N2CCN(c3ccccn3)CC2)c2cc(OC)c(OC)cc2c1=O`, the “hERG current change (%, negative = inhibition) at 10uM” value is reported as -14.4%.
The figure for `O=S(=O)(NCCc1cn2ccccc2n1)c1ccc(-c2ccccc2)cc1` is -62%; for `CCCCN(C)C(=O)c1nc2ccccn2c1CN1CCN(C/C=C/c2ccccc2)CC1` it is -83.9%.
In the case of `COc1ccc(OCCOCCN2CCOCC2)cc1`, the “hERG current change (%, negative = inhibition) at 10uM” value was determined as 5.25%.
With `CCS(=O)(=O)N1CCC(C(=O)NCc2cccnc2)CC1` the figure was -11.7%; with `CCC(C)NC(=O)C1CCN(CCCc2ccccc2)CC1.O=C(O)C(=O)O` (stereo not drawn), -1.26%; with `CC(C)(C)c1cc(CP(=O)(c2ccccc2)c2ccccc2)cc(C(C)(C)C)c1O`, 14.7%.
Take `Cc1ccc(S(=O)(=O)c2cc3c(=O)n4ccccc4nc3n(CC3CCCO3)c2=N)cc1C` (stereo not drawn): the “hERG current change (%, negative = inhibition) at 10uM” value is given as -50.8%.
With `Cl.O=C(c1ccc(Cl)c(S(=O)(=O)N2CCCC2)c1)N1CCN(c2ccc(F)cc2)CC1` the figure was -58.5%; with `N#Cc1ccc(Oc2ccc(S(=O)(=O)N3CCCCC3)cn2)cc1`, -24.7%.
With `Cc1ccc(OCC(=O)N2CCC(Cc3ccccc3)CC2)c([N+](=O)[O-])n1` the figure was -67.7%; with `CCCCCn1c(CN2CCN(C)CC2)nc2c1c(=O)n(C)c(=O)n2C`, -33.1%; with `Cc1c(C(=O)NNC(=O)c2ccccc2O)oc2ccc(Br)cc12`, 8.46%.
The figure for `COCCn1c(SCC(=O)N2CCN(c3ccccc3)CC2)nc2c(c1=O)SC(C)C2` (stereo not drawn) is -58.8%; for `Cc1ccc(C)c(OCC(=O)N2CCN(Cc3ccc4c(c3)OCO4)CC2)c1` it is -23.3%; for `CSc1cccc(NC(=O)C2C3C=CC4(O3)C2C(=O)N(CCN2CCOCC2)C4C(=O)NC2CCCCC2)c1` (stereo not drawn) it is 9.21%.
For the compound `COc1cccc(CN2CC(C(=O)NCc3cccc(N4CCCC4)c3)CCC2=O)c1` (stereo not drawn), the “hERG current change (%, negative = inhibition) at 10uM” value was found to be -5.08%.
The figure for `Clc1ccccc1OCCCCN1CCNCC1.O=C(O)C(=O)O` is 12.7%.
